The values that follow come from PubChem BioAssay (Tox21).

Values joined by “and” are separate entries in the source; they are usually repeats but may differ in a detail not shown here. Equal values may be shown once. Records with an inconclusive call do not appear. A call without a number means that no potency is given here. Values without a mark were called inactive. Active and inactive are the calls of the source. The call rests on the fitted dose curve; in most records, active means well fitted cell-killing curve with a large enough effect in the repeat runs; inconclusive means weak or mixed curves; inactive means flat fitted curve, though single readings scatter.
Potency means the concentration at half of the fitted maximal effect.

The assay can be described thus: qHTS assay to identify small molecule antagonists of the estrogen receptor beta (ER-beta) signaling pathway - cell viability counter screen (AID 1259382). Further: nearly all actives have a fitted effect of over 55% in size. Particulars: ER-beta-UAS-bla HEK293T viability, CellTiter-Glo luminescence, 16 h; series mostly up to 92.4 µM. The source says:
U.S. Tox21 Program National Center for Advancing Translational Sciences [NCATS] NIH Chemical Genomics Center [NCGC] U.S. Environmental Protection Agency [EPA] National Institutes of Environmental Health Sciences [NIEHS] National Toxicology Program [NTP] U.S. Food and Drug Administration [FDA] Tox21 Assay Overview: Estrogen receptor (ER), a nuclear hormone receptor, plays an important role in development, metabolic homeostasis and reproduction. Two subtypes of ER, ER-alpha and ER-beta, have similar expression patterns with some uniqueness in both types. Endocrine disrupting chemicals (EDCs) and their interactions with steroid hormone receptors like ER causes disruption of normal endocrine function. To identify the compounds that inhibit ER signaling, an ER-beta-UAS-bla GripTite cell line (Life Technologies, Madison, WI, USA) containing a beta-lactamase reporter gene under the control of an UAS response element was used to screen Tox21 10K compound library. The cytotoxicity of the Tox21 compound library against the ER-beta-bla cell line was tested in parallel by measuring the cell viability using CellTiter-Glo assay in the same wells.
Tox21 Assay Protocol Summary: ER-beta-UAS-bla HEK293T cells were dispensed at 2,000 cells/4 uL of assay medium containing 2% charcoal stripped FBS per well into black wall/clear-bottom 1536-well plates using a Multidrop Combi (ThermoFisher Scientific, Waltham, MA) dispenser. After the assay plates were incubated at a 37C and 5% CO2 for 6 hr, 23 nL of compounds dissolved in DMSO, positive controls or DMSO only was transferred to the assay plate by a Pintool station (Kalypsys, San Diego, CA), followed by addition of 1 uL (1nM as final concentration) of 17-beta-estradiol (E2) in assay medium using a Flying Reagent Dispenser (FRD, Aurora Discovery, San Diego, CA). The plates were incubated at 37C and 5% CO2 for 16 hr. Then 1 uL of LiveBLAzer B/G FRET substrate was added using a Flying Reagent Dispenser, the plates were incubated at room temperature for 2 hours, and fluorescence intensity was measured by an Envision plate reader (PerkinElmer, Shelton, CT). For cell viability readout that measures cytotoxicity, 4 uL/well of CellTiter-Glo reagent was added into the assay plates using a FRD. After 30 min incubation at room temperature, the luminescence intensity in the plates was measured using a ViewLux (PerkinElmer) plate reader.
In general terms: Quantitative high-throughput screening tests each substance at several concentrations.
For `NC(=O)c1ccccc1N`, the Potency entry was “inactive”.
For `NCCCC(O)(P(=O)(O)O)P(=O)(O)O`, the Potency entry was “inactive”.
Same read-out and setting: then `CC(C)(c1cc(Br)c(OCCO)c(Br)c1)c1cc(Br)c(OCCO)c(Br)c1`, with 53.3 µM (active); and `CCCCCCCCCCCCCCNCCO`, with “inactive”.
As for `C=C/C=C/C=C/CCCCC`, the activity change, negative = cytotoxicity was 0.024% [at 19 µM].
Take `OCCC(O)CO` (stereo not given): the Potency result is “inactive”.
Regarding `OCCCCl`, the Potency result was “inactive”.
In the case of `C[Si](C)O[Si](C)C`, the Potency entry was “inactive”.
Consider `CCN(CC)CCOc1ccc(C(O)(Cc2ccc(Cl)cc2)c2ccc(C)cc2)cc1` (stereo not given), for which the Potency was 29.8 µM (active).
As to `O[C@@H](c1cc(C(F)(F)F)nc2c(C(F)(F)F)cccc12)[C@H]1CCCCN1`, the Potency was 16.8 µM (active).
The same measure, in the same setting: to `CC(=O)O[C@@H]1C[C@@H]2CC[C@@]1(C)C2(C)C` belongs “inactive”.
On to `Brc1ccccn1`, for which the Potency result was “inactive”.
For the compound `O=C(Oc1ccccc1)c1cccc(C(=O)Oc2ccccc2)c1`, the Potency result was “inactive”.
On the same count and under the same terms, to `Clc1ccc(C(c2ccccc2Cl)C(Cl)Cl)cc1` (stereo not given) belongs “inactive”; to `Clc1ccccc1CN1CCc2sccc2C1`, “inactive”.
The same measure, in the same setting: then `CCCCCCCC/C=C\CCCCCCCC(=O)NCc1ccc(O)c(OC)c1`, with “inactive”; and `CCN(CC)CCNc1ccc(CO)c2sc3ccccc3c(=O)c12`, with 11.9 µM (active); and `CC(C)OC(=O)c1cc(C(=O)OC(C)C)cc([N+](=O)[O-])c1`, with “inactive”.
`CN(C)CCCN1c2ccccc2CCc2ccccc21`: the Potency is 27.3 µM (active) and 23.7 µM (active).
`CCCCNc1c(C(=O)OCC)c(C)nc2c1cnn2CC`: the Potency result was “inactive”.
With `NC1(c2ccc(-c3nc4ccn5c(=O)[nH]nc5c4cc3-c3ccccc3)cc2)CCC1`, the Potency is 2.11 µM (active).
For `C=CC(=O)OCCN(CC)CC`, the Potency result was “inactive”.
For the compound `CCCCCCCC/C=C/CCCOC(C)=O`, the Potency entry was “inactive”.
On the same count and under the same terms, to `CCOC(=O)N1CCC(=C2c3ccc(Cl)cc3CCc3cccnc32)CC1` belongs 54.5 µM (active); to `CCCCCCCOC(=O)c1ccccc1C(=O)OCCCCCCC`, “inactive”.
As to `CCOCN(C(=O)CS(=O)(=O)O)c1c(C)cccc1CC`, the Potency entry is “inactive”.
Consider `CC1=CP(=O)(c2ccccc2)CC1` (stereo not given), for which the Potency result is “inactive”.
For the compound `O=Nc1ccc(NO)cc1`, the Potency entry was “inactive”.
Still for that read-out and setting: to `COC(=O)C1=C(C)NC(C)=C(C(=O)OCCCN2CCC(c3ccccc3)(c3ccccc3)CC2)C1c1cccc([N+](=O)[O-])c1` (stereo not given) belongs 23.7 µM (active); to `Cc1cccc(C)c1NC(=O)CN1CCN(CCCC(c2ccc(F)cc2)c2ccc(F)cc2)CC1`, 26.6 µM (active); to `C=C(C)CCCC`, “inactive”.
`CN(Cc1cc(Br)cc(Br)c1N)C1CCCCC1`: the Potency result is “inactive”.
Still for that read-out and setting: then `CC(=O)C=O`, with “inactive”.
In the case of `CCCCCCCCCCCCCCCCCO`, the activity change, negative = cytotoxicity was 3.37% [at 19 µM].
On to `CCN=C1C=CC(=C(c2ccc(N(CC)CC)cc2)c2ccc(N(CC)CC)cc2)c2ccccc21`, for which the Potency was 21.6 µM (active).
Take `COc1cc(C(C)C)c2c(c1)S(=O)(=O)N(COc1cc(=O)n3cccc(OCCN4CCCCC4)c3n1)C2=O`: the activity change, negative = cytotoxicity is -17.6% [at 19 µM].
`CCOC(/C=C(\C)CCC=C(C)C)OCC`: the Potency result was “inactive”.
On the same count and under the same terms, then `CC(C)(C)c1cc(/C=C2\SC(=N)NC2=O)cc(C(C)(C)C)c1O`, with “inactive”; and `OCCN1CN(CCO)CN(CCO)C1`, with “inactive”; and `Oc1ccc(-c2ccc(O)cc2)cc1`, with “inactive”.
